PubChem BioAssay AID720629 (Broad Institute, 2013)
Records with an inconclusive call do not appear. Active and inactive are the calls of the source. The rule behind the calls is not given here.

Assay: SNB-75 cell apoptosis via caspase 3/7 – caspase 3/7 luminescence, several timepoints, dry powder, mechanism study for HRAS target identification, late-stage follow-up (AID 720629)
Conditions: max activity: measured here: caspase 3/7, timepoint 1, at 0.0003 µM, stronger effect = higher value unless noted

Compound	max activity	outcome
CCC(=O)N(c1ccc(OC)c(Cl)c1)C(C(=O)NCCc1ccccc1)c1cccs1 (centres undefined)	-24.1% [measured here: caspase 3/7, timepoint 1, at 0.0001 µM, stronger effect = higher value]	inactive
C#CCCCC(=O)NCCOCCOCCOc1ccc(N(C(=O)CCl)C(C(=O)NCCc2ccccc2)c2cccs2)cc1Cl (centres undefined)	-28.3%	inactive
